The text below walks through data of PubChem BioAssay (NCI).

Holding throughout (experiment): NCI-60 one-dose screen, 48 h (100 = growth as untreated, 0 = no growth, -100 = all killed)
Test [1] has as its system EKVX NSCLC. As to conditions: 10 µM unless noted.
For test [2], the system named is SN12C renal. To be noted: 10 µM unless noted.
Test [3] relates to TK-10 renal.
Test [4] deals with ACHN renal. As to conditions: 10 µM unless noted.
Test [5] concerns CAKI-1 renal. To be noted: 10 µM unless noted.
The subject of test [6] is A498 renal. To be noted: 10 µM unless noted.
For test [7], the system named is MOLT-4 leukemia. As to conditions: 10 µM unless noted.
Test [8] concerns SR leukemia. To be noted: 10 µM unless noted.
For test [9], the system named is UO-31 renal. As to conditions: 10 µM unless noted.
The test system of test [10] is CCRF-CEM leukemia. To be noted: 10 µM unless noted.

SMILES strings stand for the structures. Several values for one entry are separate records, joined by “and”; a condition that tells them apart may be missing. Identical values can stand only once. About 83,000 compounds went through this panel and 20% of them were active in at least one assay; those are over-represented in the sample as a whole.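 Values shown are percent growth following 48 h exposure of cells in 96-well plates to a single concentration of compound; below 10 was considered active.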 A number with no mark means an inactive call. Activity calls are given as the source filed them.

`COc1cc(/C=C/C(=O)c2ccc(F)cc2)ccc1OCCCCCOc1cc2c(cc1OC)C(=O)N1CCCC1C=N2` (stereo not given): the growth was -20.9% (active) in test [1]; -2.73% (active) in test [2]; -9.06% (active) in [3] (10 µM unless noted); -9.07% (active) in test [4]; -1.54% (active) in test [5]; -65.5% (active) in test [6]. For the same compound, the growth in [7] is -28.9% (active); in test [8] it was -32.6% (active).

Consider `ClC1=C(Cl)C(=C2C(Cl)=C(Cl)C(Cl)=C2Cl)C(Cl)=C1Cl`, for which the growth was 105% in [1]; 98.5% in test [2]; 81% in test [9]; 94.1% in [3] (10 µM unless noted); 88.2% in test [6]; 82.1% in test [7]. In addition, in test [8], the growth was 103%.

Take `CCC(C)(C)C(=O)O[C@H]1C[C@@H](C)C=C2C=C[C@H](C)[C@H](CC[C@@H]3C[C@@H](O)CC(=O)O3)[C@H]21`: the growth in test [1] is 51.7%; in [9], 52.1%; in test [3] (10 µM unless noted), 83.1%; in test [4], 14.7%; in test [5] it was -33.5% (active); in test [6] it was -38.8% (active). For the same compound, the growth in [10] was 62.5%; in test [7], 72.8%.

For `Clc1cccc(Cc2cn3cc(-c4ccccc4)nc3s2)c1`, the growth in [2] was 68.2%; in test [9], 49.7%; in test [3] (10 µM unless noted), 69.2%; in test [4] it was 27.9%; in test [5], 47.8%; in test [6], 84.9%. Besides, the growth is 63.4% in [10] and 64.1% in test [7].

`CN1CCN(CC(=O)Nc2nc3c(s2)Nc2cc(Cl)c(Cl)cc2NC3=O)CC1`: the growth in test [2] is 109%; in test [9], 85.4%; in test [3] (10 µM unless noted) it was 95.8%; in test [4], 105%; in test [5], 102%; in test [6] it was 106%. Further, the growth in test [10] was 99.8%; in test [7], 90.8%; in test [8], 98.8%.

As to `CC(C)COCC(CN(Cc1ccccc1)c1ccccc1)N1CCCC1` (stereo not given), the growth is 54% in test [1]; 37% in [9]; 29.9% in [3] (10 µM unless noted); 57.1% in test [5]; 83.3% in [6]; 41.7% in test [10]. For the same compound, the growth in test [7] is 28.8%.

Turning to `O=C(Cc1ccccn1)C(F)(F)C(F)(F)C(F)(F)F`, the growth in test [1] was 130%; in [2] it was 95.2%; in test [9], 91.6%; in [3] (10 µM unless noted), 117%; in [4], 111%; in test [10], 97.5%. Further, the growth in test [7] was 97%; in test [8], 97.9%.

Consider `COC1=CC(c2ccc[nH]2)=N/C1=C\c1[nH]c(C)c(C(=O)CCC(=O)Oc2ccc3c(c2)CCC2C3CC[C@]3(C)C(=O)CC[C@@H]23)c1C` (stereo not given in full), for which the growth is 63.3% in test [2]; 52.9% in test [9]; 107% in [3] (10 µM unless noted); 62.7% in test [4]; 60.1% in test [5]; 102% in test [6]. Also, the growth in test [10] is 32.9%; in test [7] it was 25.6%; in test [8] it was 10.1%.

Take `c1ccc2c(c1)[nH]c1c2cc[n+]2cc3c(cc12)CCCC3`: the growth in [2] was 24.5%; in [9], 82.1%; in test [3] (10 µM), 69.2%; in [3] (100 µM), -97.9% (active) and -92.5% (active); in test [4] it was 66.2%; in test [6], 97.3%. For the same compound, the growth in [10] is 1.33% (active); in test [7], 2.41% (active); in test [8], 10.6%.

On to `COc1ccc(Cn2c(NCCCN(C)C)nc(=O)n(Cc3ccc(F)cc3)c2=O)cc1`, for which the growth in test [2] was 95.4%; in test [9], 63.6%; in [3] (10 µM unless noted) it was 110%; in test [4] it was 105%; in test [5], 83.1%; in test [6] it was 95.6%. In addition, the growth in [10] is 114%; in test [7], 84.9%; in test [8], 83.5%.

For the compound `COc1ccc(-c2oc3cc(O)c(OC)c(O)c3c(=O)c2OC)cc1O`, the growth was 83.8% in test [1]; 37.3% in test [2]; 35.5% in test [9]; 37.5% in test [4]; 72.2% in test [5]; -4.31% (active) in [10]. In addition, the growth in [7] was 14.4%; in test [8], 7.87% (active).

As to `COc1ccc2c(c1)C(=O)/C(=C/c1ccc([N+](=O)[O-])s1)O2`, the growth was -8.43% (active) in test [2]; -79.1% (active) in [9]; -15.3% (active) in test [3] (10 µM unless noted); -54% (active) in test [4]; 29.7% in [5]; 99.6% in test [6]. The growth was 0.726% (active) in [10] and 5.68% (active) in [7].

For `C/C(=C\CCc1ccsc1)CC/C=C(\C)CCCN1CCN(CCO)CC1`, the growth is 55.2% in test [2]; 62.1% in [9]; 40% in [3] (10 µM unless noted); 50.6% in [4]; 77.6% in test [5]; 39.2% in test [6]. For the same compound, the growth was 24.1% in test [10], 2.14% (active) in [7] and -29.1% (active) in test [8].

As for `CCN(CC)CCCNCCCNc1cc(OC)cc2cccnc12`, the growth in [1] was 80.7%; in [9], 88.1%; in test [3] (10 µM unless noted) it was 112%; in test [4] it was 101%; in [5], 97.6%; in test [6], 76.4%. Besides, the growth is 88.9% in test [10], 75.6% in [7] and 79.5% in [8].

With `COc1cc(/C=C2\CCC/C(=C\c3ccc(OCC4CO4)c(OC)c3)C2=O)ccc1OCC1CO1` (stereo not given), the growth in [2] was 23.8%; in [9], 47.6%; in [3] (10 µM unless noted) it was 58.5%; in test [4], 30.2%; in test [5], 72.2%; in test [6], 63.9%. Also, the growth in test [10] is 1.96% (active); in test [7], -12.6% (active); in test [8], -3.1% (active).
